Experimental data reported in PubChem BioAssay AID485297 (National Center for Advancing Translational Sciences (NCATS), 2010).
In all, about 320,000 compounds went through this assay and about 9,100 (2.8%) were called active. About 3% were inconclusive and are not listed. Calls follow the shape of the dose curve; as a rule, active = well fitted activation curve with a large enough effect; inconclusive = small, poorly fitted or top-dose-only effect; inactive = no such curve, though single readings can be large or run the other way. What follows is part of a selection rich in actives, with near analogues and random picks from the rest.

Assay: qHTS Assay for Rab9 Promoter Activators; also: nearly all actives have a fitted effect of over 60% in size; as to activation, negative = inhibition: % of control where 0% means no effect
Conditions: Huh7 Rab9 promoter-luciferase reporter, luminescence, 24 h; series mostly up to 9.22 µM; activation, negative = inhibition: at the top concentration
Outline: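 Luminescence from Amplite-detected luciferase (10 minutes, ambient) reports Rab9 promoter activation. Before that, stable Rab9-luciferase Huh7 cells (1500/well, reduced-serum OP-MEM I plus 10% FBS) were exposed to compound for 24 hours at 37C.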
Potency is read from the fitted curve at half-maximal effect.

Row | SMILES | activation, negative = inhibition | Potency
1 | CC(C)Cc1cc(C(=O)NCCc2ccccc2)no1 |  | 3160 nM (active)
2 | Cc1ccc(O)c(NC(=O)c2cc(-c3ccco3)on2)c1 | -7.16% (inactive) | 
3 | O=C(Cc1ccc(F)cc1)N/N=C/c1ccc2c(c1)OCO2 |  | 2820 nM (active)
4 | Cc1cccc(C)c1NC(=O)CNC(=O)C1CCCC1 | -1.31% (inactive) | 
5 | O=C(NC1CCCCCC1)C1CCN(C(=O)c2ccc(Cl)cc2)CC1 | -5.39% (inactive) | 
6 | Cc1ccc(C(=O)Cc2nnc(C)s2)cc1 |  | 2820 nM (active)
7 | Cc1cc(F)ccc1S(=O)(=O)Nc1ccc(C(=O)N(C)Cc2ccco2)cc1 | 0.153% (inactive) | 
8 | COc1ccccc1OCC(=O)Nc1c2c(nn1-c1ccc(F)cc1)CS(=O)(=O)C2 | 4.13% (inactive) | 
9 | O=C1c2cccc(OCC(=O)N3N=C(c4cccs4)CC3c3ccc(F)cc3)c2CCN1Cc1ccccc1 (configuration not stated) | -3.89% (inactive) | 
10 | O=C(NCCc1c[nH]c2ccccc12)c1cccc(Br)c1 | -1.43% [at 1.84 µM] (inactive) | 
11 | Cc1nc(-c2ccccc2)sc1C(=O)/C=C/N(C)C |  | 2820 nM (active)
12 | Cc1ccc(C(=O)Nc2ccc(C)c(S(=O)(=O)N(C)C)c2)s1 |  | 1000 nM (active)
13 | Nc1ccc(Nc2cc(O)c3ncccc3c2)cc1 | -37.2% (inactive) | 
14 | O=C(O)c1cccc(N=NN2CCCCCC2)c1 |  | 282 nM (active)
15 | O=C(N/N=C/c1cccc([N+](=O)[O-])c1)C1CC(=O)N(c2ccc(Br)cc2)C1 (configuration not stated) | -3.01% (inactive) | 
16 | Cc1cccc(C(=O)NCC(=O)OCC(=O)N(C)CC(=O)Nc2ccccc2Cl)c1 | 0.684% (inactive) | 
17 | O=C(/C=C/c1ccco1)Nc1ccc(Oc2ccccc2)cc1 |  | 3980 nM (active)
18 | Cc1cccn2c(=O)nc(SCC(=O)NCc3ccccc3Cl)nc12 | -0.952% (inactive) | 
19 | CC(C)(C)c1nnc(N/N=C/c2ccc(O)cc2)n(N)c1=O | -0.399% (inactive) | 
20 | COC(=O)C1=C(C)NC(=S)NC1c1ccc(OCC(=O)N2CC(C)OC(C)C2)c(OC)c1 (configuration not stated) | -3.17% (inactive) | 
21 | NS(=O)(=O)c1ccc(CCNC(=O)COC(=O)COc2cccc(C(F)(F)F)c2)cc1 | 0.927% (inactive) | 
22 | Cc1ccc(NC(=O)CN(C)C(=O)COC(=O)c2nccnc2N)cc1 | -6.5% (inactive) | 
23 | COc1ccccc1OCCOc1ccc(/C=N/n2cnnc2)cc1 | 3.87% (inactive) | 
24 | COc1ccccc1/C=C1\SC(=O)N(CCC(=O)N(C)C2CCS(=O)(=O)C2)C1=O (configuration not stated) | 8.24% (inactive) | 
25 | Cc1ccc(Cn2c(C)c3cnn(CC(=O)NCc4ccccn4)c(=O)c3c2C)cc1 | -1.35% (inactive) | 
26 | CCCCCCCC(=O)OC(CN1CCCCCC1)CN1CCCC1=O (configuration not stated) | 0.284% (inactive) | 

Row | SMILES | activation, negative = inhibition | Potency
27 | Nc1[nH][nH]c(=O)c1N=Nc1ccc2c(c1)OCO2 |  | 3550 nM (active)
28 | N/C(=N\OC(=O)c1ccc2c(c1)OCO2)c1ccc(Br)cc1 |  | 3980 nM (active)
29 | COc1ccc(C2Nc3ccccc3C(=O)N2c2ccc(F)cc2)cc1Cn1nnc2ccccc21 (configuration not stated) | 16.4% (inactive) | 
30 | CN1CCN(c2ccc(NC(=O)c3ccc4c(c3)[nH]c(=O)n4Cc3ccc(F)cc3)cc2)CC1 | -10.7% (inactive) | 
31 | CCCNC(=O)c1ccc(Cl)c(Cl)c1 | -0.125% (inactive) | 
32 | COc1ccc([C@H]2CC(=O)C=C(c3ccc(OC(F)(F)F)cc3)C2)cc1OC | -6.96% (inactive) | 
33 | CC/C(Cc1ccccc1)=N/NC(=O)CCn1nnc2ccccc21 | 7.82% (inactive) | 
34 | CC(C#N)(NC(=O)CN1CCN(S(=O)(=O)c2cc(C(F)(F)F)ccc2Cl)CC1)C1CC1 (configuration not stated) | 2.72% (inactive) | 
35 | CN(CC(=O)Nc1ccc(OC(F)(F)F)cc1)C(=O)C1CCC1 | -5.11% (inactive) | 
36 | O=C(COC(=O)c1ccc2c(c1)OCCO2)NCc1ccccc1 | 0.292% (inactive) | 
37 | NC(=O)c1sc2nc3c(c(-c4ccccc4)c2c1N)CCC3 | -1.61% (inactive) | 
38 | CN(C(=O)CSc1nnc(C2CC2)n1C)C1CCCc2ccccc21 (configuration not stated) | -6.33% (inactive) | 
39 | O=C(COC(=O)c1c(Cl)cccc1Cl)Nc1cccc(S(=O)(=O)NC2=NCCCCC2)c1 | 0.239% (inactive) | 
40 | Cc1cc(C)cc(NC(=O)C(c2ccccc2)N2CCN(CC(=O)N3CCCC3)CC2)c1 (configuration not stated) | -6.26% (inactive) | 
41 | N#Cc1nc(-c2cccc3ccccc23)oc1N | -15.2% (inactive) | 
42 | COc1ccc(/C=C2\SC(=O)N(CCC(=O)NCCCn3ccnc3)C2=O)cc1 | 29.9% (inactive) | 
43 | CN(C)/C=C(/C(=O)c1ccc(Cl)c(Cl)c1)c1nnnn1-c1ccccc1 | -1.69% (inactive) | 
44 | c1ccc2sc(NN=C3CCCC3)nc2c1 |  | 631 nM (active)
45 | Cc1nn(C(C)C(=O)N2CCOCC2)c(=O)c2nn(-c3ccccc3)c(C)c12 (configuration not stated) | -3.34% (inactive) | 
46 | O=C(NC1=NCCS1)c1ccc(Cl)s1 |  | 3980 nM (active)
47 | O=C(Nc1ccc(Br)cn1)c1ccc([N+](=O)[O-])o1 | 1.22% (inactive) | 
48 | Cc1csc(=O)n1CCC(=O)OCC(=O)NNC(=O)c1ccc(Br)cc1 | 1.83% (inactive) | 
49 | COc1ccc(C(=O)Nc2ccc(F)cc2F)cc1 |  | 2510 nM (active)
50 | COc1ccc(C(=O)NC2CCN(C(=S)NCCc3ccccc3)CC2)cc1 | -5.13% (inactive) | 
51 | COc1ccccc1-c1sc2ccccc2c1-c1ccc(Br)nc1 | -7.9% (inactive) | 
52 | Cc1cccc(-c2nc(Nc3ccc(O)cc3)c3ccccc3n2)c1 | 0.0923% (inactive) | 
